Rows were chosen to be rich in hits. Some 2.9% of all compounds tested hit in one or more screens of this group.
KLK7 zymogen act – proKLK7 zymogen activators, primary screen, biochemical, fluorescence intensity | purified proKLK7, EDANS-DABCYL substrate fluorescence; 100% is mature enzyme control, 0% vehicle | activation, % at 7 µM | Kallikrein-7 (Homo sapiens), P49862 | 370,000 compounds, 0.9% hits | AID 652039, 2013;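 active means activation above the mean of all tested compounds plus 3 SD, computed per campaign excluding outliers beyond control limits, cut at about 13% in these data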
ADAM10 inh – human ADAM10 inhibitors, primary screen, biochemical, QFRET, HTS. 370,000 compounds, 0.62% hits. inhibition, % at 7 µM. recombinant ADAM10, EDANS/DABCYL FRET peptide cleavage, 3 h;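 active means inhibition above a per-campaign cutoff equal to the mean of compounds falling between control-based bounds plus 3 SD, cut at about 20% in these data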;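 further: 0% = DMSO wells while the 100% control is not disclosed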
ADAM17 inh – ADAM17 inhibitors, primary screen, biochemical, QFRET; 370,000 compounds, 0.83% hits; inhibition, % at 6.95 µM; Disintegrin and metalloproteinase domain-containing protein 17 (Homo sapiens), P78536; recombinant ADAM17, EDANS/DABCYL FRET peptide cleavage;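 active means inhibition above the mean of compounds lying between control limits plus 3 SD, set per campaign, cut at about 8.5% in these data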;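 further: 0% = DMSO-only wells as the low control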
PLCb3 inh – human PLC-beta3 inhibitors, primary screen, biochemical, fluorescence. inhibition, % at 12.2 µM. Purified PLC-beta3, fluorogenic substrate. 1-phosphatidylinositol 4,5-bisphosphate phosphodiesterase beta-3 (Homo sapiens), Q01970. 370,000 compounds, 0.18% hits. AID 720704, 2013; in the data active means inhibition above about 11%;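 further: 0% = median of compound wells on plate and 100% = full blocker control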
PLCg1 inh – PLC-gamma1 enzyme inhibitors, primary screen, biochemical, fluorescence, purified enzyme. fluorogenic substrate. inhibition, % at 12.2 µM. 370,000 compounds, 0.84% hits. AID 720700, 2013; in the data active means inhibition above about 9.5%
ADAM10 confirm – human ADAM10 inhibitors, confirmation, biochemical, QFRET, triplicate. inhibition, % at 6.95 µM. ADAM10 QFRET peptide cleavage, EDANS fluorescence. AID 743208, 2013. 2,100 compounds, 1% hits. shares compounds with ADAM10 inh;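 active means inhibition above about 20% chosen separately for each screening run, limit read from the data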;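 further: 0% = DMSO wells and 100% = marimastat wells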
ADAM17 counter – ADAM17 inhibitors, counter-screen for ADAM10 exosite inhibitor project, biochemical, QFRET, high throughput. shares compounds with ADAM10 inh. ADAM17 QFRET peptide cleavage, EDANS fluorescence. inhibition, % at 6.95 µM. 2,100 compounds, 0.5% hits. AID 743214, 2013;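 active means mean triplicate inhibition above the solvent-only control wells' mean plus 3 SD, cut at about 12% in these data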;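 further: 0% = DMSO wells and 100% = marimastat wells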
ADAM10 counter – ADAM10 inhibitors, counter-screen for ADAM17 exosite inhibitor project, biochemical, FRET, human ADAM10; shares compounds with ADAM17 inh; recombinant ADAM10, EDANS/DABCYL FRET peptide cleavage, 3 h; inhibition, % at 6.95 µM; 2,900 compounds, 47% hits; AID 743256, 2014;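 active means mean inhibition over the triplicate runs exceeds the activity threshold set in the earlier primary screen, cut at about 20% in these data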;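 further: 0% = DMSO wells and 100% = marimastat wells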
ADAM17 confirm – ADAM17 inhibitors, hit retest, confirmation, biochemical, QFRET peptide cleavage | shares compounds with ADAM17 inh | recombinant ADAM17, EDANS/DABCYL QFRET peptide cleavage | inhibition, % at 6.95 µM | 2,900 compounds, 65% hits | AID 743257, 2014;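 active means mean inhibition across replicates above the hit cutoff set in the primary screen, cut at about 8.5% in these data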;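 further: 0% = DMSO wells and 100% = marimastat wells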
* hit, by the source's call; . = no result shown.

SMILES | KLK7 zymogen act | ADAM10 inh | ADAM17 inh | PLCb3 inh | PLCg1 inh | ADAM10 counter | ADAM17 confirm | others
COC(=O)C1=C(c2ccc(Cl)c(C(F)(F)F)c2)C[C@@H]2CC[C@H]1N2C(=O)N1CCCC1 | 0.6 | 0.8 | -4.1 | -0.2 | -1.9 | . | .
CCC1C(c2ccccc2)NC(c2ccccc2)CC1(O)c1ccc(F)cc1 (centres undefined) | 0.8 | 20.9* | 4.9 | -5.6 | 5.4 | . | . | ADAM10 confirm=4.4;ADAM17 counter=1.3
O=C1NCN(c2ccccc2)C12CCN(C(c1ccnc3ccccc13)c1nnnn1Cc1ccccc1)CC2 (centres undefined) | -0.1 | -11.0 | -3.6 | 3.8 | 3.6 | . | .
O=C(c1ccc2c3c(cccc13)CC2)C1CCCN(Cc2ncc[nH]2)C1 (centres undefined) | 4.5 | -206.4 | -65.8 | -103.8 | -84.2 | . | .
CN1CC[C@@H]2CN[C@H](c3ccccc3)C[C@@H]21 | 0.1 | -81.2 | -25.6 | -26.3 | -19.9 | . | .
O=c1c2ccccc2[nH]c(=S)n1-c1cccnc1 | 0.0 | 1.9 | -1.6 | -4.6 | 3.8 | . | .
CC(=O)C1C(N2CC2)CC2C3CCC4=CC(=O)CCC4(C)C3CCC21C (centres undefined) | -0.8 | -1.8 | 0.1 | -3.0 | 2.2 | . | .
C=C1[C@@H](C)C2[C@H](Cc3ccccc3)NC(=O)[C@]23[C@H](OC(C)=O)/C=C/[C@@](C)(O)C(=O)[C@@H](C)C/C=C/[C@H]3[C@@H]1O (some centres undefined) | 0.8 | -1.3 | -0.1 | 1.7 | 3.7 | . | .
O=c1[nH]c2ccccc2n1C1CCN(C(c2ccccc2OC(F)(F)F)c2nnnn2-c2ccc3c(c2)OCCO3)CC1 (centres undefined) | 0.3 | 33.5* | 15.4* | -3.8 | -1.9 | . | . | ADAM10 confirm=11.4;ADAM17 counter=2.4
COc1ccc(C(=O)Nc2cccc(S(=O)(=O)NCc3ccco3)c2)cc1 | 0.1 | 11.2 | 8.7* | -2.9 | 1.5 | 22.6* | 15.4*
CC(C)c1ccc(C(c2c(O)c3ccccc3oc2=O)c2c(O)c3ccccc3oc2=O)cc1 | 0.2 | 22.9* | 9.6* | -30.3 | -16.6 | 34.5* | 23.2* | ADAM10 confirm=8.4;ADAM17 counter=1.1
CC(=O)Nc1ccc(S(=O)(=O)N2Cc3cnnn3-c3ccccc3C2C#N)cc1 (centres undefined) | 0.1 | -6.6 | -2.7 | -3.0 | 1.1 | . | .
COc1ccc(-n2nnnc2C(c2cc3ccccc3o2)N2CCC(n3c(=O)[nH]c4ccccc43)CC2)cc1 (centres undefined) | 0.9 | 18.0 | 9.6* | -7.4 | -0.9 | 28.3* | 12.9*
COC(=O)C1=C[C@H]([C@@H](C)[C@H](OC)c2ccccc2Br)[C@@H]2[C@H]1c1ccccc1N2C | -3.0 | 3.3 | 2.6 | -2.4 | -1.7 | . | .
COC(=O)C1=C(c2ccc(F)cc2OCc2ccccc2)C[C@@H]2CC[C@H]1N2C(=O)NCc1ccccc1OC | 0.5 | 27.8* | 14.9* | 3.7 | 9.2 | 20.7* | 12.8* | ADAM10 confirm=3.7;ADAM17 counter=1.9
CN(C(=O)Oc1cccc2ccccc12)C1C=CCC1 (centres undefined) | -3.6 | 0.7 | 0.1 | 1.2 | 4.3 | . | .
COc1ccc(-n2nnnc2C(c2cccc(OC)c2OC)N2CCC(n3c(=O)[nH]c4ccccc43)CC2)cc1 (centres undefined) | 0.5 | 3.3 | 3.2 | -5.5 | -1.2 | . | .
OCCN1C2CCC1CC(O)(c1ccc(F)cc1)C2 (centres undefined) | -0.1 | -1.6 | -2.2 | 5.4 | 6.5 | . | .
COC(=O)C1=C(c2ccc(-c3ccccc3)c(F)c2)C[C@@H]2CC[C@H]1N2C(=O)NC1CC1 | 1.2 | 18.6 | 10.6* | 4.5 | 4.5 | 5.8 | 7.2
O=c1[nH]c2ccccc2n1C1CCN(C(c2cc3ccccc3o2)c2nnnn2Cc2ccccc2)CC1 (centres undefined) | -0.8 | 23.4* | 8.1 | 0.4 | 0.6 | . | . | ADAM10 confirm=10.3;ADAM17 counter=3.0
O=C1NCN(c2ccccc2)C12CCN(C(c1cccc3ccccc13)c1nnnn1Cc1ccccc1)CC2 (centres undefined) | -0.3 | 21.5* | 9.9* | -0.6 | 0.1 | 41.0* | 17.1* | ADAM10 confirm=11.2;ADAM17 counter=4.1
O=c1[nH]c2ccccc2n1C1CCN(C(c2ccccc2)c2nnnn2-c2ccc3c(c2)OCCO3)CC1 (centres undefined) | 0.4 | 17.6 | 11.4* | -2.6 | 0.4 | 37.7* | 23.1*
CCOC(=O)CC[C@@H]1CC[C@]2(CCCN(Cc3cccnc3)C2)O1 | -0.8 | -5.3 | -4.5 | -0.5 | 0.1 | . | .
O=C1NCN(c2ccccc2)C12CCN(C(c1cccs1)c1nnnn1-c1ccc3c(c1)OCCO3)CC2 (centres undefined) | 0.2 | 19.7 | 9.0* | 4.1 | 0.5 | 29.1* | 13.1*
N#CCCC#N | -0.6 | -4.3 | -2.7 | 2.1 | 1.3 | . | .
SMILES | KLK7 zymogen act | ADAM10 inh | ADAM17 inh | PLCb3 inh | PLCg1 inh | ADAM10 counter | ADAM17 confirm | others
CC1C(=O)CC2(C(C)C)CC12 (centres undefined) | 0.4 | -1.2 | 1.5 | 9.8 | 3.7 | . | .
O=c1[nH]c2ccccc2n1C1CCN(C(c2cccs2)c2nnnn2-c2ccc3c(c2)OCCO3)CC1 (centres undefined) | 0.2 | 19.9* | 6.9 | 1.2 | -0.9 | . | . | ADAM10 confirm=7.8;ADAM17 counter=1.6
S=P(NCCSCc1ccccc1)(N1CC1)N1CC1 | 0.6 | -5.4 | -0.6 | -0.6 | -3.5 | . | .
Cc1ccc(NP(=O)(Oc2ccccc2F)Oc2ccccc2F)cc1 | 0.0 | 21.3* | 3.0 | 5.3 | 1.8 | . | . | ADAM10 confirm=0.9;ADAM17 counter=0.5
COC(=O)C1=C(c2ccccc2OCc2ccccc2)C[C@@H]2CC[C@H]1N2C(=O)NCCc1ccc(F)cc1 | 0.8 | 20.6* | 10.0* | 4.3 | 4.0 | 15.6 | 6.9 | ADAM10 confirm=4.2;ADAM17 counter=1.6
CCCNC(=O)N1[C@H]2CC[C@@H]1C(C(=O)OC)=C(c1ccc(-c3ccccc3)c(F)c1)C2 | -0.1 | 25.6* | 16.3* | 4.4 | 3.9 | 19.0 | 10.5* | ADAM10 confirm=0.2;ADAM17 counter=0.2

Source: PubChem (The Scripps Research Institute Molecular Screening Center)
